Screens as filed in PubChem.
mHTT-CaM PPI inh: inhibitors of human mutant huntingtin-calmodulin interaction | AID 1671202 | actives 3.6% (n = 190,000) | inhibition, % at 15 µM | AlphaScreen His-mHTT/GST-CaM binding, luminescence
Pf apPOL inh: Pf-apPOL DNA polymerase inhibition; Recombinant Pf-apPOL, molecular beacon fluorescence, 1.5 h; inhibition, % at 10 µM; actives 0.25% (n = 210,000)
Of the large screens only hits and unclear results are named; the others gave an inactive call. Compounds with a hit are over-represented: about 3.6% of the library has one in this group of screens. No stated cut-off is given here; in the data, active means inhibition above about 50%; inactive means the rest.

Oc1ccccc1N=Cc1c(Cl)cccc1Cl	none
O=C(Nc1ccc(Cl)c(Cl)c1)c1ccc(F)c(S(=O)(=O)NC2CCCC2)c1	mHTT-CaM PPI inh 65.0
Nc1ccc(Nc2ccccc2)c(Cl)c1	none
CC(C)C1C(=O)N(Cc2cn(CC3CCCCC3)nn2)CCS(=O)(=O)N1Cc1ccc(-c2ccccc2)cc1 (stereo not drawn)	none
Cc1ccc2n1CCN(C(=O)NCCc1ccccc1)C2C(C)C (stereo not drawn)	mHTT-CaM PPI inh 54
COc1ccc(OC)c(C2=C/C(=C\c3cccc([N+](=O)[O-])c3)C(=O)O2)c1	none
COc1ccccc1C(=O)N1CCN(c2ccc([N+](=O)[O-])c(N3CCCCC3)c2)CC1	mHTT-CaM PPI inh 53
O=S(=O)(Cc1ccccc1)c1nc2ccccc2n1Cc1ccccc1	none
Cc1nc(N2CCOCC2)c2c(C)c(C(=O)Nc3ccc([N+](=O)[O-])cc3C)sc2n1	mHTT-CaM PPI inh 52
COc1cc(-c2nc3ccccn3c2N=Cc2ccc(F)cc2)ccc1O	mHTT-CaM PPI inh 79
CC1(C)OC(=O)C(=Cc2ccc(-c3ccc(F)cc3F)o2)C(=O)O1	none (no result: mHTT-CaM PPI inh)
COCc1[nH]nc2c1C(c1ccc(OC)c(OC)c1)C(C#N)=C(N)O2 (stereo not drawn)	none
COCCNC(=O)C1CC(c2ccccc2OC)=NO1 (stereo not drawn)	none
Cc1cc(=O)[nH]c(-n2nc(C)cc2N)n1	mHTT-CaM PPI inh 98
CN(C)CCNC(=O)C1CCN(c2nc3ccc(-c4ccc(F)cc4)nc3s2)CC1	none
CC(C)CN1CCN(C(=O)C2CC(=O)N(CCc3ccccc3)C2)CC1 (stereo not drawn)	none
Cc1ccc(CN2CCCC2c2cc(C(C)C)on2)s1 (stereo not drawn)	none
CCOC1=NN(c2ccc([N+](=O)[O-])cc2)C(=O)/C1=C/c1cccc(Cl)c1Cl	mHTT-CaM PPI inh 65.0
O=c1oc2cc3occ(-c4ccc(Cl)cc4)c3cc2c2c1CCC2	Pf apPOL inh 80.1
CCOc1ccc(N=c2scc(-c3ccc(S(=O)(=O)N4CCCC4)cc3)n2CC)cc1	none
Cc1ccc2[nH]cc(CCN3CC(C(=O)Nc4nc5c(C)cccc5s4)CC3=O)c2c1 (stereo not drawn)	mHTT-CaM PPI inh 81
CC(C)(C)c1ccc(C(=O)ON=C(Cn2nnc(N3CCCCC3)n2)c2ccc(Cl)cc2)cc1	none (no result: mHTT-CaM PPI inh)
CN1C(=O)c2cccnc2Sc2cc(C(=O)Nc3cccc(F)c3)ccc21	none
COc1ccc(C2CC(O)(c3ccccc3)Oc3c(C)ccc(C(C)C)c32)cc1 (stereo not drawn)	mHTT-CaM PPI inh 55
Cc1cccc(NC(=O)N2CCN(Cc3nc4cccnc4n3-c3ccccc3)CC2)c1	none
COc1ccccc1NC(=O)CN1CCC(c2nc(-c3cccc(C)c3)no2)CC1	none
COc1cc(OC)cc(N2CCN(Cc3ccc(F)cc3)C(C)C2=O)c1 (stereo not drawn)	mHTT-CaM PPI inh 78.6
CCc1ccc(NS(=O)(=O)c2ccc(OC)cc2)cc1	none
CCOc1ccc(NS(=O)(=O)c2ccc3[nH]c4c(c3c2)CCCC4)cc1	mHTT-CaM PPI inh 91
Cc1cccc(-n2ccnc2SCC(=O)Nc2cccc(C(F)(F)F)c2)c1C	none
O=[N+]([O-])c1cccc(C2NCCC3(O)CCCCC23)c1 (stereo not drawn)	none
COc1ccc(Nc2nc(-c3ccc(C)c(C)c3)cs2)cc1	none
Cc1ccccc1OCC(=O)N1N=C(c2cccc(Br)c2)CC1(O)C(F)(F)F (stereo not drawn)	mHTT-CaM PPI inh 99.0
Cc1nnc(NC(=O)CCCOc2ccc(Cl)cc2Cl)s1	none
CC1CC(=O)N(c2ccc(N3CCN(c4cccc(Cl)c4)CC3)c([N+](=O)[O-])c2)C1=O (stereo not drawn)	none
O=C(Nc1cccc(C(F)(F)F)c1)N1CCC(N2CCN(Cc3ccccc3)C2=O)CC1	none
Cc1cccc(-c2nnc(C)c(NCC3CCCO3)n2)c1 (stereo not drawn)	none
CCOc1ccc2c(=O)c(-c3ccccc3OC)coc2c1	none
Brc1ccc2[nH]c3c(c2c1)CCC3	none (no result: mHTT-CaM PPI inh)
CN(C)c1cccc(C(=O)N2CCC(CCOCc3ccc(F)cc3)CC2)c1	mHTT-CaM PPI inh 60
COc1ccc(/C=C2/C(=O)N(c3cccc(Cl)c3)N=C2C)cc1[N+](=O)[O-]	none
Cc1ccc(-c2nc(C(=O)Nc3ccc(F)cc3)cs2)n1C	mHTT-CaM PPI inh 58
Cc1ccc(C2CC(C(F)(F)F)n3nc(C(=O)NCc4ccco4)c(Cl)c3N2)cc1 (stereo not drawn)	none
COCCn1cc2c3c(cccc31)CN(C(=O)Cc1ccccc1C)CC2	mHTT-CaM PPI inh 63
O=C(CSc1nnc(-c2cccnc2)o1)Nc1cccc(C(F)(F)F)c1	none
COc1ccc(N=Cc2nc(-c3ccc(C)cc3)oc2O)cc1Cl	none
COc1ccccc1NC(=O)c1cc(S(=O)(=O)NCCc2ccc(Cl)cc2)ccc1F	none
Cc1occc1C(=O)NNC(=O)C(F)(F)F	none (no result: Pf apPOL inh)
Cc1nc(-c2ccc(F)cc2)nc2c1CCC(=O)N2Cc1ccco1	none
O=C(CN1CCc2ccccc2C1C(=O)N1CCCCC1)Nc1ccc(F)cc1Cl (stereo not drawn)	mHTT-CaM PPI inh 68.3
Cc1[nH]n2c(=O)cc(Cc3ccccc3)nc2c1-c1ccc(Cl)cc1	mHTT-CaM PPI inh 62.5
O=C(NCCN1CCN(c2ccccc2F)CC1)C1(n2cccc2)CCCCC1	none
CC(CC(=O)N1CCN(c2cccc(Cl)c2)CC1)c1ccccc1 (stereo not drawn)	none
O=C(O)CC1c2ccccc2Oc2ccccc21	none
O=C(Nc1ccc(F)c(Cl)c1)N1CCC2(CC1)Nc1cc(F)ccc1-n1cccc12	mHTT-CaM PPI inh 97
O=[N+]([O-])c1cccc(CNc2ccc3c(c2)CCC3)c1	mHTT-CaM PPI inh 89
O=[N+]([O-])c1ccc(CN2CCCC2)s1	none
CC1=C(C(N)=O)C(c2ccco2)C(C#N)=C(SCC(=O)Nc2cccc(Cl)c2C)N1 (stereo not drawn)	none
Nc1nc2ccccc2n1CCOc1ccc(Br)cc1	mHTT-CaM PPI inh 73
Cc1oc2ccn(Cc3cccc(F)c3)c(=O)c2c1C(=O)N1CCCCC1	none
COc1ccccc1CN=Cc1[nH]c2ccc(Br)c(Cl)c2c1O	mHTT-CaM PPI inh 71.0
CC(C)(C)n1nc2c(c1-n1cccc1)CN(C(=O)c1cc(-c3ccco3)[nH]n1)C2	mHTT-CaM PPI inh 99, Pf apPOL inh 82
Cn1c(C(=O)N2CCCCC2)cc2c1CCN(Cc1cccc(F)c1)C2	none
Cc1ccc(C(=O)n2nc(C)c(Sc3ccc([N+](=O)[O-])cc3)c2C)cc1	none
Cc1ccnc(N2CCC(C(=O)N3CCN(c4cccc(Cl)c4)CC3)CC2)n1	none
CCSc1ccsc1C1C(C#N)=C(N)N(c2ccccc2)C2=C1C(=O)CCC2 (stereo not drawn)	none
CCN(CCC#N)c1ccccc1	none
O=C(C1CCCCC1)N1CCCC(c2ccnc(-c3cccc(F)c3)n2)C1 (stereo not drawn)	none
Cc1ccccc1CC(=O)N1CCCC1c1nc(-c2cccc(Cl)c2)no1 (stereo not drawn)	none
COc1ccc(Br)cc1/C=C1\N=C(c2ccc([N+](=O)[O-])cc2Cl)OC1=O	none
Cc1nc2c(C(=O)NCc3ccccc3)c[nH]n2c(=O)c1Cl	Pf apPOL inh 73.2
CCOC(=O)c1cccc(NC(=O)N2CC(CC)Oc3ccc(Cl)cc32)c1 (stereo not drawn)	none
c1coc(CN2COc3cc4c(cc3C2)OCN(Cc2ccco2)C4)c1	none (no result: Pf apPOL inh)
